Test systems include STK36; STK39; SYK; SgK110; TAOK1; TAOK2; TAOK3; TBK1; TEC; TESK1; TGFBR1; TGFBR2; TIE1; TLK1; TLK2; TNIK; TNK1; TNK2.
Holding throughout (conditions): concentration: 1 μM, replicates: in singlicate; n = 1
The next assay relates to T1, TAK1.
T1 construct: gene MAP3K7

Another assay deals with T2, TIE2.
T2 construct: gene TEK
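Also: KINOMEscan kinase panel screen.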

Take `FC(F)(F)c1ccc(/C=C/c2cncnc2Nc2ccc3[nH]c(Cc4ccccc4)nc3c2)cc1` [GW709199]: the “%Inh” value in the assay with STK36 came out at 0%; with STK39, 0%; in the assay with SYK, 10%; in the assay with SgK110, 9%; with TAK1 it was 0%; with TAOK1 it was 0%. Moreover, the “%Inh” value with TAOK2 was 0%; in the assay on TAOK3, 0%; in the assay with TBK1, 36%; in the assay with TEC it was 14%; in the assay with TESK1, 2%; with TGFBR1 it was 28%. The “%Inh” value with TGFBR2 was 0%; in the assay with TIE1, 0%; in the assay on TIE2, 15%; with TLK1, 0%; in the assay on TLK2, 0%; with TNIK, 0%. In addition, the “%Inh” value in the assay on TNK1 and in the assay on TNK2 was 0% each time.

Consider `O=C(Nc1cccc(-c2nn3ncccc3c2-c2ccnc(Nc3ccccc3)n2)c1)c1c(F)cccc1F` [GSK198271], for which the “%Inh” value with STK36 is 100%; in the assay with STK39 it was 0%; in the assay with SYK it was 37%; in the assay with SgK110, 0%; with TAK1, 0%; in the assay with TAOK1 it was 90%. For the same molecule, the “%Inh” value in the assay on TAOK2 worked out at 93.2%; with TAOK3, 97.3%; with TBK1 it was 0%; in the assay on TEC it was 95.4%; with TESK1, 24%; in the assay with TGFBR1, 0%. The “%Inh” value amounted to 0% in the assay with TGFBR2; 45% in the assay with TIE1; 25% in the assay on TIE2; 22% in the assay on TLK1; 0% with TLK2; 32% in the assay on TNIK. For the same molecule, the “%Inh” value in the assay with TNK1 amounted to 97.4%; in the assay with TNK2, 51%.

`COc1cc2c(cc1OCCN1CCNCC1)ncc1c3ccc(C#N)cc3[nH]c21`: the “%Inh” value stood at 6% in the assay with STK36; 33% in the assay with STK39; 0% in the assay with SYK; 0% with SgK110; 95.1% in the assay on TAK1; 0% in the assay with TAOK1. Also, the “%Inh” value was determined as 4% in the assay on TAOK2; 2% with TAOK3; 81% in the assay on TBK1; 0% with TEC; 2% in the assay with TESK1; 20% in the assay on TGFBR1. Also, the “%Inh” value with TGFBR2 worked out at 0%; in the assay with TIE1 it was 1%; in the assay with TIE2 it was 5%; in the assay on TLK1 it was 25%; in the assay with TLK2 it was 0%; in the assay with TNIK, 76%. Besides, the entries for the “%Inh” value in the assay with TNK1 and in the assay with TNK2 were 4% and 0%, respectively.

With `Clc1ccc(-c2nn3ncccc3c2-c2ccnc(Nc3ccc4c(c3)OCCO4)n2)cc1` [GW829116], the “%Inh” value in the assay on STK36 is recorded as 79%; in the assay with STK39, 0%; with SYK it was 0%; in the assay with SgK110, 11%; in the assay with TAK1, 0%; in the assay with TAOK1, 0%. For the same molecule, the “%Inh” value turned out to be 19% with TAOK2; 0% with TAOK3; 19% in the assay with TBK1; 0% in the assay with TEC; 11% in the assay with TESK1; 46% in the assay on TGFBR1. Moreover, the “%Inh” value in the assay on TGFBR2 worked out at 23%; with TIE1 it was 24%; with TIE2, 0%; with TLK1 it was 0%; with TLK2 it was 0%; in the assay with TNIK, 31%. The results for the “%Inh” value in the assay on TNK1 and in the assay on TNK2 were 46% and 0%, respectively.

Turning to `CC(C)c1nc(-c2cccc(NS(=O)(=O)c3c(F)cccc3F)c2F)c(-c2ccnc(Nc3ccc(N4CCOCC4)nc3)n2)s1` [GSK2008607], the “%Inh” value stood at 100% in the assay on STK36; 48% in the assay on STK39; 85% with SYK; 0% in the assay on SgK110; 76% with TAK1; 10% in the assay on TAOK1. Further, the “%Inh” value with TAOK2 is 71%; in the assay on TAOK3 it was 19%; with TBK1, 51%; in the assay with TEC, 85%; in the assay with TESK1, 100%; in the assay with TGFBR1, 86%. For the same molecule, the “%Inh” value is on record as 77% in the assay with TGFBR2; 91.2% in the assay with TIE1; 99.1% in the assay with TIE2; 22% in the assay with TLK1; 0% in the assay with TLK2; 63% in the assay with TNIK. For the same molecule, the “%Inh” value is 100% in the assay on TNK1 and 99.6% in the assay with TNK2.

`Cc1ccc(C)c(NC(=O)NC2CCN(c3ccnc(Nc4ccc(F)cc4)n3)C2)c1` (centres unmarked) [GSK1379720]: the “%Inh” value with STK36 came out at 5%; in the assay on STK39 it was 10%; in the assay on SYK, 16%; in the assay with SgK110 it was 11%; with TAK1 it was 0%; in the assay with TAOK1, 0%. Besides, the “%Inh” value with TAOK2 amounted to 0%; with TAOK3, 0%; in the assay on TBK1, 0%; in the assay with TEC it was 2%; in the assay with TESK1 it was 28%; with TGFBR1, 12%. The “%Inh” value with TGFBR2, in the assay on TIE1, in the assay on TIE2, in the assay on TLK1, with TLK2 and in the assay with TNIK was 0% throughout. Besides, the “%Inh” value with TNK1 was found to be 0%; in the assay with TNK2, 21%.

Regarding `Fc1ccc(-c2ncn(C3CCNCC3)c2-c2ccnc(Oc3ccc(-c4ccccc4)cc3)n2)cc1` [SB-245391], the “%Inh” value with STK36 worked out at 8%; with STK39, 14%; with SYK it was 0%; in the assay on SgK110, 0%; in the assay on TAK1 it was 42%; in the assay with TAOK1, 28%. Also, the “%Inh” value is on record as 6% with TAOK2; 20% with TAOK3; 8% in the assay with TBK1; 5% in the assay on TEC; 19% in the assay with TESK1; 59% with TGFBR1. The “%Inh” value in the assay with TGFBR2 is 16%; in the assay with TIE1, 46%; in the assay on TIE2, 31%; with TLK1 it was 3%; with TLK2 it was 35%; in the assay with TNIK it was 11%. Besides, the “%Inh” value with TNK1 is on record as 10%; in the assay on TNK2 it was 0%.

On to `COC(=O)Nc1nc2cc(Oc3ccc(NC(=O)Nc4cc(C(F)(F)F)ccc4F)cn3)ccc2[nH]1.Cl.Cl` [GW681170], for which the “%Inh” value stood at 0% with STK36; 3% in the assay with STK39; 16% with SYK; 0% in the assay on SgK110; 79% with TAK1; 0% with TAOK1. The “%Inh” value in the assay with TAOK2 was determined as 0%; with TAOK3, 0%; in the assay with TBK1, 19%; in the assay with TEC, 0%; with TESK1 it was 10%; in the assay on TGFBR1, 0%. The “%Inh” value with TGFBR2 turned out to be 0%; in the assay on TIE1 it was 93.1%; with TIE2, 98.6%; in the assay on TLK1, 11%; with TLK2, 0%; with TNIK, 0%. The “%Inh” value in the assay with TNK1 and in the assay with TNK2 was 0% each time.

With `CC(=O)N1CCN(c2ccc(Nc3nccc(-c4sc(C(C)C)nc4-c4cccc(NS(=O)(=O)c5cccc(Cl)c5)c4)n3)cn2)CC1` [GSK1660437], the “%Inh” value in the assay with STK36 was determined as 99.8%; with STK39 it was 19%; in the assay with SYK it was 61%; in the assay with SgK110 it was 0%; with TAK1 it was 41%; in the assay on TAOK1, 0%. Also, the “%Inh” value with TAOK2 was 0%; in the assay on TAOK3, 3%; in the assay on TBK1, 2%; in the assay on TEC, 21%; in the assay with TESK1 it was 66%; in the assay with TGFBR1, 76%. In addition, the “%Inh” value with TGFBR2 was 79%; in the assay with TIE1, 76%; in the assay with TIE2, 96.8%; in the assay on TLK1 it was 0%; in the assay with TLK2, 0%; in the assay on TNIK it was 10%. Further, the “%Inh” value amounted to 95.6% with TNK1 and 28% with TNK2.

Regarding `CCS(=O)(=O)c1ccc(OC)c(Nc2nccc(-c3c(-c4cccc(NC(=O)c5c(F)cccc5F)c4)nn4ncccc34)n2)c1` [GSK326180], the “%Inh” value in the assay on STK36 turned out to be 99.7%; with STK39 it was 16%; in the assay with SYK, 4%; in the assay on SgK110, 0%; in the assay with TAK1, 0%; in the assay on TAOK1, 0%. In addition, the “%Inh” value in the assay on TAOK2 was found to be 0%; with TAOK3, 0%; in the assay with TBK1 it was 21%; in the assay with TEC, 4%; in the assay with TESK1 it was 2%; in the assay with TGFBR1, 22%. The “%Inh” value in the assay on TGFBR2 was determined as 0%; with TIE1, 47%; in the assay on TIE2, 37%; with TLK1, 3%; in the assay on TLK2, 0%; in the assay on TNIK it was 0%. Further, the “%Inh” value with TNK1 was 85%; in the assay on TNK2 it was 48%.

Source of the values: paper PMC5540273 (PLoS ONE, 2017).
